Data on 106 compounds can be found in PubChem BioAssay AID1259312 (Keith Lab, Institute of Cancer Science, University of …, 2017).

Structures are written as SMILES. Among all 4,500 compounds or so, about 200 (4.4%) were called active. This is one part of a sample in which actives are shown more often than they occur. Unmarked numbers belong to inactive results.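 Rule for the calls: active = cell survival measured by absorbance rises more than 2.5-fold over infected cells without compound; inactive = the rest.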

A short description of the assay: survival after telomere uncapping, modulators, primary screen, cell-based (AID 1259312).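 Note: virus expresses mutant telomerase RNA that uncaps telomeres and kills cells; compound added 2 days after infection so exposure lasts 3 days.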 The settings on record: HCT116 + Ad-hTR-mut, MTT, 5 d; at 10 µM, stronger effect = higher value.
Consider `CN(C)C(=O)CSc1nnc(N)s1`, for which the fold change was 3.85 (active).

For `ClCCOc1nc(OCCCl)nc(OCCCl)n1`, the fold change was 2.12.

For the compound `O=c1[nH]c2ccc(N=Cc3ccc4c(c3)OCO4)cc2[nH]1`, the fold change was 2.71 (active).

In the case of `COC1OC2COC(c3ccccc3)OC2C(O)C1OS(=O)(=O)c1ccc(C)cc1` (stereo unspecified), the fold change was 2.36.

Regarding `CC12CCC(=O)C=C1CCC1C2CCC2(C)C1CC[C@@]21OCOC12COCO2` (stereo partly specified), the fold change is 3.17 (active).

On to `O=C(O)CCCn1c(O)c(/C=C2/C=c3ccccc3=NC2=O)sc1=S`, for which the fold change result is “active”.

As for `O=S(=O)(Nc1cccc(F)c1)c1ccc(F)cc1`, the fold change is -1.33.

With `CC(C)N1C=C(Cc2cccnc2)C2=C(C1)C(c1cccnc1)C(C#N)=C(N)O2` (stereo unspecified), the fold change was 2.25.

As to `Clc1nc2nonc2nc1Nc1ccc(Br)cc1`, the fold change was -1.13.

As for `CCOC(=O)C(C(C)=O)C(C(C)=O)C(=O)OCC` (stereo unspecified), the fold change was 1.67.

As to `OC[C@H]1O[C@@H](OC[C@H]2O[C@@H](O)[C@H](O)[C@@H](O)[C@@H]2O)[C@H](O)[C@@H](O)[C@@H]1O`, the fold change is -1.38.

With `CC[C@H](/C=C/[C@@H](C)[C@H]1CC[C@H]2[C@@H]3CC=C4C[C@@H](O)CC[C@]4(C)[C@H]3CC[C@]12C)C(C)C`, the fold change was -1.34.

On to `Cn1nccc1C(=O)O`, for which the fold change is 3.48 (active).

In the case of `[O-][n+]1onc(C(c2ccccc2)c2ccccc2)c1C(c1ccccc1)c1ccccc1`, the fold change is -1.76.

Turning to `Oc1ccc(Br)cc1C=Nc1ccc(I)cc1`, the fold change entry was “active”.

As for `CN(C)c1ccc(NC(=O)c2sc(=S)[nH]c2N)cc1`, the fold change is -1.46.

For the compound `Oc1c(Cl)cc(Cl)cc1C=Nc1ccc(Cl)cc1Cl`, the fold change result is “inactive”.

Regarding `COC1OC(C)C(OCc2ccccc2)C(O)C1O` (stereo unspecified), the fold change was 1.93.

As to `O=C(O)CCC(=O)Nc1nccs1`, the fold change was -1.01.

In the case of `N#CCN(CC#N)C(=O)c1cccs1`, the fold change is 4.34 (active).

`CC(=O)/C(=C1/OC(=O)c2ccccc21)c1ccc(C(C)=O)cc1`: the fold change was 5.97 (active).

Consider `O=S(=O)(c1ccc(Cl)cc1)N1CCCc2ccccc21`, for which the fold change is 1.97.

Take `O=C(O)CNC(=O)c1cccs1`: the fold change was 1.14.

With `Cn1c(SC2CCOC2=O)nc2ccccc2c1=O` (stereo unspecified), the fold change is -1.35.

For the compound `CC1CC[C@H](C(C)C)C(O)C1` (stereo partly specified), the fold change was -1.42.

Take `Cc1ccc2[nH]c3nc4ccccc4nc3c2c1`: the fold change was -1.34.

As to `CS(=O)(=O)N1CCc2ccccc21`, the fold change is 1.49.

Regarding `O=C(O)c1[nH]ncc1[N+](=O)[O-]`, the fold change was 1.94.

As to `O=[N+]([O-])c1cccc(N2Cc3ccccc3C2)c1`, the fold change is -1.27.

With `S=c1[nH]nc(Cn2cnc3ccccc32)n1-c1ccccc1`, the fold change is 1.13.

For `CC(C)(C)c1cc(Cl)cc(Cc2cc(C(C)(C)C)c(O)c(C(C)(C)C)c2)c1O`, the fold change was -1.42.

In the case of `COc1cc2c(cc1N=Cc1cc(Br)ccc1O)oc1ccccc12`, the fold change entry is “inactive”.

With `Fc1ccc(-c2nc3sc(-c4ccc(F)cc4)nc3s2)cc1`, the fold change was -2.41.

Consider `Cn1cc(/C=C2\C(=O)NC(=S)N(c3ccc(Br)cc3)C2=O)c2ccccc21`, for which the fold change was -1.42.

`CCCOC(=O)C1=C(C)NC2=C(C(=O)CC(C)(C)C2)C1c1ccc(C)o1` (stereo unspecified): the fold change is -1.43.

As to `O=S(=O)(Nc1ccc(Cl)cn1)c1ccc(Br)cc1`, the fold change is -1.1.

For the compound `CC(Sc1nnc(Cc2ccccc2)n1C1CCCCC1)c1nc(N)nc(N2CCCc3ccccc32)n1` (stereo unspecified), the fold change was -1.7.

Turning to `Cc1cc(C)c(CSc2nc(C)cc(=O)[nH]2)c(C)c1`, the fold change entry is “inactive”.

Turning to `CCC1CN2CCc3cc(OC)c(OC)cc3[C@@H]2C[C@@H]1C[C@H]1NCCc2cc(OC)c(OC)cc21` (stereo partly specified), the fold change is -4.98.

For `Cc1cccc2c1N(C(=O)c1ccc(-c3ccccc3)cc1)C(C)(C)c1ssc(=S)c1-2`, the fold change is -1.16.

Turning to `O=[N+]([O-])c1ccc(N=Cc2cc(Br)cc(Br)c2O)c(O)c1`, the fold change result was “inactive”.

`CN1N=C(C(=O)O)CCC1=O`: the fold change was 2.58 (active).

As to `CC(C)NC(=O)CC(=O)NN=C1CCCC1`, the fold change was 1.85.

Take `Clc1ccccc1/C=C/c1nnc(-c2ccccc2Cl)o1`: the fold change was -1.03.

For the compound `CCC1CCCCN1S(=O)(=O)c1ccc(Cl)cc1` (stereo unspecified), the fold change was -1.26.

Regarding `Oc1ccc(Br)cc1C=Nc1ccc(Cl)cn1`, the fold change entry was “inactive”.

As for `COc1ccc(C2C3=C(Nc4ncnn42)c2ccccc2CC3)cc1OC` (stereo unspecified), the fold change entry is “inactive”.

Turning to `O=c1[nH]c2ccc(F)cc2c(=O)c2ccccc12`, the fold change was 1.22.

`C=CCn1c(-c2ccc(Cl)cc2Cl)n[nH]c1=S`: the fold change was 1.34.

As to `COc1ccc(C2C(C#N)=C(N)NC(C(C#N)C#N)=C2C#N)cc1OC` (stereo unspecified), the fold change was -1.8.

`COc1ccc(Br)cc1C1C(C#N)=C(N)SC(N)=C1C#N`: the fold change was -1.84.

Consider `CC(C)CCCC(C)C1CCC2C3CC=C4CC(O)CCC4(C)C3CCC12C` (stereo unspecified), for which the fold change is 1.54.

For the compound `O=S(=O)(c1ccc(NC(=S)Nc2ccccc2)cc1)N1CCCCC1`, the fold change is -2.08.

On to `N#CC1=C(N)n2c(s/c(=C\c3ccc(Cl)cc3)c2=O)=C(C#N)C1c1ccc(Cl)cc1` (stereo unspecified), for which the fold change was -1.6.

As for `O=C(Cc1cccs1)NC1CCCC1`, the fold change was -3.03.

In the case of `O=C(Cc1cccs1)NCCN1CCOCC1`, the fold change is -1.05.

Consider `O=C1NC(=S)S/C1=C/c1ccc(O)cc1`, for which the fold change was 3.65 (active).

`c1ccc(-n2nnnc2SCSc2nnnn2-c2ccccc2)cc1`: the fold change was 3.7 (active).

Regarding `CC1(C)CC(NS(=O)(=O)c2ccccc2)CC(C)(C)N1`, the fold change was -1.13.

As to `c1ccc(CC2=NCCN2)cc1`, the fold change was -1.2.

With `Cc1ccnc(SC2CC(=O)N(c3ccc4ccccc4c3)C2=O)n1` (stereo unspecified), the fold change was -1.04.

For the compound `O=C1CN(C(=O)CSC2CCS(=O)(=O)C2)c2ccccc2N1` (stereo unspecified), the fold change is -1.24.

With `O=[N+]([O-])c1ccc(N=Cc2cc(Br)cc(Br)c2O)cc1`, the fold change result was “active”.

As to `O=C1NC(=S)N/C1=C/c1c(F)cccc1Cl`, the fold change was 1.33.

On to `O=[N+]([O-])c1cc(Br)cc(C=Nc2ccc(I)cc2)c1O`, for which the fold change entry was “inactive”.

For `Oc1ccc(Br)cc1C=Nc1cc(Cl)cc(Cl)c1`, the fold change result was “inactive”.

In the case of `O=S(=O)(NCc1cccnc1)c1cccs1`, the fold change was -1.29.

For `Cc1ccc2c(c1)C(O)(CC(=O)c1ccc3c(c1)OCO3)C(=O)N2` (stereo unspecified), the fold change is -1.44.

For the compound `O=C(Nc1ccccc1)Nc1ccc2c(c1)OCCO2`, the fold change was -1.3.

For the compound `CCc1sc(/C=C(/C#N)C(=O)OC(C)C)cc1Br`, the fold change was -3.71.

In the case of `O=C(O)c1cc2cc3c4c(c2oc1=O)CCCN4CCC3`, the fold change is 1.07.

Regarding `O=C(CCCc1c[nH]c2ccccc12)NCCSc1ccccc1`, the fold change is -1.53.

As to `CC1(C)CCC[C@@]2(C)C1CCC1(C)OC(=O)CC12` (stereo partly specified), the fold change is -3.56.

For `Cc1cccc(NS(=O)(=O)c2cc(Cl)ccc2Cl)n1`, the fold change is 1.41.

In the case of `CC1CCCN(S(=O)(=O)c2ccc(Cl)cc2)C1` (stereo unspecified), the fold change was 5.69 (active).

Consider `COc1ccc(S(=O)(=O)N2CC(C)CC(C)C2)cc1` (stereo unspecified), for which the fold change was 3.34 (active).

Regarding `Brc1ccc(C(Br)C(Br)c2ccccc2Br)cc1` (stereo unspecified), the fold change was -2.96.

Take `O=C(Nc1nonc1NC(=O)c1ccc2c(c1)OCO2)c1ccc2c(c1)OCO2`: the fold change is -1.22.

Consider `OC[C@@H]1OC(O)[C@@H](O)[C@H](O)[C@H]1O[C@H]1O[C@H](CO)[C@@H](O)[C@H](O)[C@H]1O` (stereo partly specified), for which the fold change was 3.84 (active).

As for `NC(=O)CSc1cccc2cccnc12`, the fold change is -2.76.

Take `COc1cc(C(c2ccccc2)(c2ccccc2)c2ccccc2)cc2c1NC(C)(C)C=C2C`: the fold change was 2.23.

For `O=C(NCCC1=CCCCC1)C(=O)NCc1ccco1`, the fold change was -1.07.

For the compound `Cn1c(=O)n(C)c2cc(CN3C(=O)c4ccccc4C3=O)ccc21`, the fold change is 1.01.

Turning to `CCN(C(=O)c1sc(NC(=O)CCl)c(C#N)c1C)C1CCCCC1`, the fold change is -1.18.

On to `CC1CCN(S(=O)(=O)c2ccc(Cl)cc2)CC1`, for which the fold change was 1.93.

For `Clc1ccc(N=Cc2cccc3ccccc23)nc1`, the fold change was 1.13.

For `Cn1cc(Cl)c(C(=O)N2CCc3ccccc3C2)n1`, the fold change is -2.46.

Take `O=C1CC(c2ccccc2)CC2=C1C(c1ccc(-c3ccccc3)cc1)Nc1ccccc1N2` (stereo unspecified): the fold change was 1.1.

For `COc1ccc(-c2cc(=O)c3ccc(O)cc3o2)cc1`, the fold change was -1.7.

Take `O=c1[nH]snc1N1CCOCC1`: the fold change was -1.16.

On to `CCOC(=O)CC[C@@H](C)[C@H]1CC[C@H]2[C@@H]3[C@H](O)C[C@@H]4C[C@H](O)CC[C@]4(C)[C@H]3C[C@H](O)[C@]12C`, for which the fold change was -1.19.

Turning to `C=CCN1C(=O)/C(=C2\SC(=S)N(CCC)C2=O)c2ccccc21`, the fold change was -1.1.

Turning to `O=C1ON=C(c2ccccc2)/C1=C/N1CCCCC1`, the fold change was -1.47.

Regarding `Cc1[nH]nc2c1C(c1ccncc1)C(C#N)=C(N)O2` (stereo unspecified), the fold change is 2.49.

Turning to `O=C1Nc2ccccc2C1=Nc1cccc(Cl)c1`, the fold change entry is “inactive”.

On to `C/C(Cn1nnc2ccccc21)=N\NC(=O)c1c[nH]c2ccccc12`, for which the fold change was -2.58.

For the compound `O=C(O)c1csc2c1CCCC2`, the fold change is 2.51 (active).

Regarding `Oc1ccc2ccccc2c1C=Nc1ccc(Cl)cn1`, the fold change result was “active”.

Take `COc1ccc(OC)c(NS(=O)(=O)c2cc(Cl)ccc2Cl)c1`: the fold change was 1.1.

Regarding `O=[N+]([O-])c1ccccc1Nc1ccccc1`, the fold change is 1.12.

`N=C1S/C(=C/c2cn[nH]c2-c2ccc(F)cc2)C(=O)N1c1nonc1N`: the fold change is -1.44.

Regarding `N#CCS/C(SCC(=O)c1ccc2c(c1)OCO2)=C(/C#N)C(=O)c1ccc2c(c1)OCO2`, the fold change was 2.84 (active).

In the case of `O=c1[nH]c(O)c(C=Nc2cc(Cl)ccc2O)c(=O)[nH]1`, the fold change entry is “inactive”.

As to `COc1nc(-c2ccccc2)cc(-c2ccccc2)c1C#N`, the fold change is 1.46.

As for `O=c1nc(N2CCOCC2)nc(Nc2ccccc2)[nH]1`, the fold change result is “active”.

In the case of `CNS(=O)(=O)c1ccc(N)cc1`, the fold change was 1.14.
